# ANO1 activ – activators or potentiators of mouse TMEM16A chloride channel | Q8BHY3 | HEK293 TMEM16A/YFP-H148Q/I152L, iodide quench fluorescence; hits give low values | B-score at 10 µM | 340,000 tested, 0.3% active;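 active = fluorescence-ratio B-score plate-corrected deviation score at least 3 library SD below zero, with starting fluorescence score within 5 deviations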;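 note: channel opened by trigger with iodide after compound preincubation; score built on the fluorescence ratio of max minus min over baseline; more negative score means more quench and so TMEM16A activation or potentiation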
# CHT block – human CHT choline transport inhibition | Q9GZV3 | CHT-expressing cells, membrane potential dye, choline response; hits give low values | B-score at 10 µM | 310,000 tested, 0.86% active | AID 488975;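 active = B-score over 3 SD under the library average, and starting fluorescence ratio not unusually high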;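 note: choline stimulus applied at its EC90 after an EC20 pre-addition; B-score computed on integrated fluorescence ratio after choline addition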
# Target sequence (Q9GZV3 whole entry, looked up): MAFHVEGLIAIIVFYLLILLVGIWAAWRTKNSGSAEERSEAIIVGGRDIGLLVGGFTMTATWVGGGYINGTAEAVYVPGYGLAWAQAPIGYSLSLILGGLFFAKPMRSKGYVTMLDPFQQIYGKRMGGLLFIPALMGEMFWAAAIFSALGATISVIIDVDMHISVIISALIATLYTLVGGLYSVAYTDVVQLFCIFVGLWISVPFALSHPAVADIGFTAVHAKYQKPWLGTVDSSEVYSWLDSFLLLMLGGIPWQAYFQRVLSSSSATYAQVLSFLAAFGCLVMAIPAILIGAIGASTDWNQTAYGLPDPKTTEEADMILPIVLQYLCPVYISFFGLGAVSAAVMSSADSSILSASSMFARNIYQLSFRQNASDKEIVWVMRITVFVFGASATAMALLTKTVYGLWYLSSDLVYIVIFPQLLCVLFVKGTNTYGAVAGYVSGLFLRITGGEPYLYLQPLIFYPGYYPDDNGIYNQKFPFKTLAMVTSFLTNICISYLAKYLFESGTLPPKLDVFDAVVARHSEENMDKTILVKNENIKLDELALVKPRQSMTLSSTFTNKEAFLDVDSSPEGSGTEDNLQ
# HDAC3 inhib – human HDAC3 inhibition. 320,000 tested, 0.15% active. recombinant HDAC3, fluorogenic peptide/trypsin coupled, fluorescence. O15379. AID 2718. inhibition, % at 8.3 µM; in the data active = inhibition above about 26%, passing the limit was not always enough; inconclusive = no clear call, values can overlap the other calls
# TMEM16A inh – inhibitors of mouse TMEM16A calcium-activated chloride channel; Q8BHY3; HEK293 TMEM16A/YFP iodide influx fluorescence, ionomycin; normalized B-score (activity score, 25-100; higher = stronger inhibition) at 10 µM; 310,000 tested, 1.2% active;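 active = ratio plate-corrected score three or more library SD toward inhibition, starting fluorescence score within five deviations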;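 note: score derived from kinetic fluorescence span divided by baseline fluorescence per well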
# PHOSPHO1 inh – PHOSPHO1 (human) inhibition | recombinant PHOSPHO1, absorbance phosphatase assay | Q8TCT1 | AID 1565 | 290,000 tested, 1.1% active | inhibition, % at 13.3 µM; in the data active = inhibition above about 60%
# CHT PAM – human CHT allosteric activation | AID 488977 | B-score at 10 µM | Q9GZV3 | CHT-expressing cells, membrane potential dye, choline EC20; hits give high values; LV-AA mutant CHT in HEK293 cells | 310,000 tested, 0.49% active;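 active = initial fluorescence not abnormally high and integrated response B-score, plate-corrected, over 3 SD above library mean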
# An asterisk follows results filed as active; i = inactive; ? = inconclusive; . = not tested or not shown. Sampled rows, rich in hits. Any-hit rate of the full collection: about 3.2%.
SMILES,ANO1 activ,CHT block,HDAC3 inhib,TMEM16A inh,PHOSPHO1 inh,CHT PAM
O=C(OCCCOC(=O)c1cc[n+]([O-])cc1)c1cc[n+]([O-])cc1,i,i,-5,i,62*,i
CCOC(=O)c1ccccc1N/C=C1\CCCC1=O,i,i,1,i,94*,i
CCOCc1nnc(NC(=O)c2cc(Cl)ccc2OC)s1,i,i,3,i,97*,i
CC1CCCC(n2cnc3cc(C(=O)O)ccc32)C1C (stereo not drawn),i,i,3,i,2,i
O=C(Cn1cnc2c(oc3ccccc32)c1=O)N1CCCc2ccccc21,i,i,0,i,-4,i
CCOC(=O)C1(Cc2cccc(OC)c2)CCN(Cc2ccccc2)CC1,i,i,4,i,20,i
O=C(Cn1cnc([N+](=O)[O-])n1)NC1CC1,i,i,-10,i,68*,i
Cc1cccc(C(=O)NC(=S)NNC(=O)c2ccc(Cl)cc2)c1,i,i,6,25*,12,i
COC(=O)c1ccc(N2CCN(C)CC2)c(NC(=O)c2ccc(Br)o2)c1,i,-5.3*,0,i,46,i
CCOC(=O)CSc1nc2ccc(N)cc2s1,i,i,-5,i,83*,i
CCOC(=O)c1[nH]c2ccc(Br)cc2c1NC(=O)CCN1CCCC(C)(C)C1,i,i,6,i,4,i
Cn1cc(/C=N/Nc2ccccc2)c2ccccc21,i,i,-9,i,-18,i
COc1ccc(N=C(C)C2=C(O)CSC2=O)cc1,i,i,-6,i,89*,i
C/C(CC(=O)Nc1cccc(Cl)c1C)=N\NC(=O)Cc1csc(N)n1,i,i,1,i,-2,i
Cc1cccc(NC(=O)c2nc[nH]c2C(=O)N2CCC(C)CC2)c1,i,.,-5,.,.,.
COc1ccc(C(C(=O)NC2CCCCC2)N(Cc2ccco2)C(=O)c2ccccn2)c(OC)c1 (stereo not drawn),i,i,-7,i,35,i
O=C(O)c1ccc(C[n+]2c(-c3ccccc3)csc2Nc2ccccc2)cc1,i,i,5,i,-9,i
CCCN1CCN(CCCNC(=O)Cn2ncc3c4ccccc4n(C)c3c2=O)CC1,i,i,-8,i,19,i
COc1ccc(C(=O)NC(=S)NNC(=O)Cc2cccs2)cc1,i,i,1,i,100*,i
CCN(CC(=O)Nc1c(F)cccc1F)C(=O)c1ccc(C(F)(F)F)cc1,i,i,-10,i,-4,i
CCC(Sc1nc(C)cc(C)n1)C(=O)NC1=NN=C(c2ccc(C)cc2)CS1 (stereo not drawn),i,i,4,i,104*,i
CC(=O)C1=C(C)NC(SCC(=O)c2ccc(Cl)cc2)=C(C#N)C1CC(C)C (stereo not drawn),i,i,4,i,87*,i
Cc1cc(-c2nc3c4c5c(sc4[nH]c(=O)n3n2)CCC5)c(C)o1,i,i,6,i,80*,i
CCCc1nn(C)c2c(=O)[nH]c(-c3cc(S(=O)(=O)N(CCO)CCO)ccc3OCC)nc12,i,i,-6,i,63*,i
O=S(=O)(c1ccccc1)N1CCN(S(=O)(=O)N2CCCCC2)CC1,i,i,-1,i,23,i
SMILES,ANO1 activ,CHT block,HDAC3 inhib,TMEM16A inh,PHOSPHO1 inh,CHT PAM
CC(=O)C[C@@H](O)CC(=O)[C@H]1OC(=O)CCCCCCCCc2ccccc21,i,.,0,.,.,.
O=C(Nc1ccc2ccccc2c1)c1ccc(Cl)cc1Cl,i,i,.,i,42,i
CC(=O)Oc1c(C)cc(Cl)cc1C(=O)Nc1ccc([N+](=O)[O-])cc1Cl,i,i,0,100*,-7,i
CCn1c(COc2cccc3ccccc23)nnc1SCC(=O)OC1CCCCC1,i,i,18,100*,-38,i
O=C(Nc1nc(-c2ccc(Cl)cc2Cl)cs1)C1CCCO1 (stereo not drawn),i,i,-5,i,-6,i
O=C(Oc1cccc(-n2cnnn2)c1)c1ccco1,i,i,32*,i,-10,i
COc1ccc(C2C(C#N)=C(N)Oc3n[nH]c(C)c32)cc1Cn1cc([N+](=O)[O-])cn1 (stereo not drawn),i,i,3,i,8,i
Cc1ccc(N(CC(=O)N/N=C/c2cc(C)n(-c3ccccc3C)c2C)S(C)(=O)=O)cc1,i,-7*,14,i,-8,i
CCOC(=O)Cn1c(=O)oc2cc(S(=O)(=O)Nc3cc(Cl)ccc3OC)ccc21,i,i,4,i,-7,i
COC(=O)c1ccccc1NC(=O)C(=O)NCc1ccncc1,i,i,-2,i,66*,i
COc1ccc(-c2ccc3c(N)c(C(=O)c4ccc(OC)c(OC)c4)sc3n2)cc1,i,i,-3,i,63*,i
COc1ccc(-c2nc3c(=O)n(C)c(=O)[nH]c3n2CCc2ccccc2)cc1,i,i,-14,i,-12,i
COc1ccc(SCC(=O)c2cc(C)c(OC(=S)N(C)C)c(C)c2)cc1,i,i,0,25*,35,i
Cc1ccc(C(=O)n2c(=S)nc3ccccn32)cc1,.,.,.,.,20,.
Cc1ccc(OCC(=O)Nc2ccc(CN3CCOCC3)cc2)cc1,i,i,-1,i,61*,i
Clc1ccc2[nH]c(-c3ccccc3)cc2c1,i,i,-1,25*,21,i
O=C1c2ccccc2CC1Sc1nnc(-c2ccncc2)o1 (stereo not drawn),i,i,-6,i,15,i
COC(=O)c1ccc(NC(=O)CN(C2CCCCC2)S(C)(=O)=O)cc1,i,i,2,i,15,i
CCc1sc(C(=O)N2CCN(c3ncccn3)CC2)cc1Br,i,i,-9,i,38,i
CCc1c(C)nc(N)nc1Cl,i,i,-5,i,9,i
CCCC(C)C(=O)Nc1nc(C)c(-c2csc(Nc3cc(Cl)ccc3C)n2)s1 (stereo not drawn),i,i,3,i,74*,i
CCOc1ccc2nc(N3CCCC(C(=O)NC4CCCC4)C3)sc2c1 (stereo not drawn),i,i,4,i,17,i
COc1cccc(NC(=S)NCCc2ccccn2)c1,i,i,-1,i,30,i
COc1cccc(NC(=O)COC(=O)Cn2c(C)csc2=O)c1,i,.,-2,.,.,.
O=P(CCCCCCCCCP(=O)(c1ccccc1)c1ccccc1)(c1ccccc1)c1ccccc1,i,i,7,100*,13,i
